GLS inhibitor: qHTS for Inhibitors of Glutaminase (GLS); Glutaminase kidney isoform, mitochondrial (Homo sapiens), O94925; GLS enzymatic activity, qHTS titration; Potency, µM (titrated, usually from 45.5 µM), for the others: top-dose activity change, negative = inhibition, usual class: inhibitors; hit rate 0.21% among 410,000; AID 624170, 2012
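hKGA in 45 mM KH2PO4 pH 8.2, 0.02% Tween-20 with pin-transferred compounds; 1 mM L-glutamine (stock) plus glutamate oxidase/HRP/Amplex Red coupling added. Fluorescence read initially and after 30 min at RT.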
BLM inh: qHTS Assay for Inhibitors of Bloom's syndrome helicase (BLM); RecQ-like DNA helicase BLM (Homo sapiens), P54132; recombinant BLM DNA unwinding, fluorescence dequenching; Potency, µM (titrated, usually from 56.1 µM), for the others: at the highest dose activity change, negative = inhibition, usual class: inhibitors; hit rate 0.2% among 350,000; AID 2528, 2010;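 note: plate controls were vehicle for no effect and no enzyme for full effect; nearly all actives have a fitted effect of over 35% in size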
PGK inhibitor: qHTS Assay to Find Inhibitors of Phosphoglycerate Kinase | Phosphoglycerate kinase, glycosomal (Trypanosoma brucei brucei), P07378 | PGK/GAPDH coupled, Kinase-Glo luminescence, 60 min | Potency, µM (highest dose often 57.5 µM), inactives show at the top dose activity change, negative = inhibition, most hits filed as inhibitors | hit rate 0.043% among 380,000; note: nearly all actives have a fitted effect of over 60% in size
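Recombinant glycosomal PGK reaction used 1,3-bisphosphoglycerate generated in-well by GAPDH (100nM final) in 100mM TEA pH 7.6, 5mM MgCl2, 0.01% Tween-20. After 60 minutes at room temperature, ATP was read by Kinase-Glo Plus luminescence end-point.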
APE1 inh-1: qHTS Assay for Inhibitors of the Human Apurinic/apyrimidinic Endonuclease 1 (APE1); DNA repair nuclease/redox regulator APEX1 (Homo sapiens), P27695; hit rate 0.35% among 350,000; recombinant APE1, TAMRA/BHQ-2 abasic DNA cleavage fluorescence; Potency, µM (titrated, usually from 65.8 µM), for inactives: at the top dose activity change, negative = inhibition, hits mostly inhibitors;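 note: plate controls were vehicle for no effect and reference inhibitor for full effect; nearly all actives have a fitted effect of over 55% in size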
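Readout is kinetic fluorescence (ex 525, em 598 nm) from cleavage of 50 nM TAMRA/BHQ-2 THF abasic duplex by 0.75 nM APE1, compound added 15 min beforehand at RT.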
RECQ1 inh-1: qHTS Assay for Inhibitors of RecQ-Like Dna Helicase 1 (RECQ1) | RECQ1 DNA unwinding, red fluorescence kinetic read | hit rate 0.54% among 240,000 | Potency, µM (highest dose often 57.3 µM), for the others: at the top dose activity, negative = inhibition, most hits filed as inhibitors | ATP-dependent DNA helicase Q1 (Homo sapiens), P46063;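 note: plate controls were vehicle for no effect and no enzyme for full effect; nearly all actives have a fitted effect of over 30% in size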
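RECQ1T1 50 nM; forked duplex (20 bp + 30-nt ss tails) 200 nM, ATP 2 mM final; pH 8.0, 2 mM MgCl2, 2.5 ug/ml poly(dI-dC); 15 min compound preincubation; discontinuous kinetic read over 2 h at RT.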
TDP1 block: qHTS Assay for Inhibitors of Tyrosyl-DNA Phosphodiesterase (TDP1). recombinant TDP1, AlphaScreen DNA substrate cleavage. Potency, µM (series often up to 130 µM), for inactives: at the top dose activity change, negative = inhibition, actives largely listed as inhibitors. Tyrosyl-DNA phosphodiesterase 1 (Homo sapiens), Q9NUW8. hit rate 0.28% among 350,000; note: nearly all actives have a fitted effect of over 40% in size
Target sequence (Q9NUW8 whole entry, looked up): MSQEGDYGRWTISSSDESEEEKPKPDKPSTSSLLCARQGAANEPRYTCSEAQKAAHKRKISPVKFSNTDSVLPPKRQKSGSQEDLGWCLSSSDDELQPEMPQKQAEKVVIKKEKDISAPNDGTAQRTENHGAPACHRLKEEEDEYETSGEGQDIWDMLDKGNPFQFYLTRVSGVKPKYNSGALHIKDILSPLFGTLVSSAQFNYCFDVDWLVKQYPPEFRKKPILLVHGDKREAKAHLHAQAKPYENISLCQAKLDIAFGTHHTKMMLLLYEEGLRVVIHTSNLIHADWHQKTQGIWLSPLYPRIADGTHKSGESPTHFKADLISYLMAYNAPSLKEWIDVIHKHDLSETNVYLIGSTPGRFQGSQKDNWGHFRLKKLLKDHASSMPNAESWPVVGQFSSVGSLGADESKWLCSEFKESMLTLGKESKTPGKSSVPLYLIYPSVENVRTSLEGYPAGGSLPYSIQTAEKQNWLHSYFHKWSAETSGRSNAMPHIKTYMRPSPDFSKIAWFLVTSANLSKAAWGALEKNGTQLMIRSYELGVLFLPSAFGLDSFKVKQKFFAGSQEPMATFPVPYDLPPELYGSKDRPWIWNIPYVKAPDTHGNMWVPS
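Recombinant E. coli-expressed Tdp1 (1 nM) preincubated with compound 15 min at RT, then 5'-biotin/3'-phosphotyrosine-FITC DNA substrate (15 nM) added for 5 min. AlphaScreen beads (10 ug/ml) added, 10 min RT; tyrosine-FITC cleavage read as signal loss.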
APE1 dye cs: Counterscreen for APE1 Inhibitors: Fluorescent Dye Displacement Assay | DNA fluorescent dye displacement counterscreen, fluorescence | hit rate 7% among 480 | shares compounds with APE1 inh-1 | Potency, µM (highest dose often 28.5 µM), inactives show at the highest dose activity change, negative = inhibition, hits mostly inhibitors;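 note: loss of thiazole orange fluorescence as the dye is displaced from duplex DNA; 0% = ThO with dsDNA and no compound and -100% = ThO without dsDNA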
EndoIV counter: Counterscreen for APE1 Inhibitors: qHTS Assay for Inhibitors of Endonuclease IV; shares compounds with APE1 inh-1; E. coli Endo IV, fluorogenic AP-site DNA cleavage; Potency, µM (top dose mostly 27.1 µM), for the others: at the top dose activity change, negative = inhibition, most hits filed as inhibitors; hit rate 4% among 560;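 note: plate controls were uninhibited enzyme wells for no effect and no enzyme buffer wells for full effect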
APE1 inh-2: Confirmation qHTS Assay for Inhibitors of the Human Apurinic/apyrimidinic Endonuclease 1 (APE1). shares compounds with APE1 inh-1. hit rate 44% among 750. Potency, µM (series often up to 57.1 µM), for the others: at the highest dose activity change, negative = inhibition, usual class: inhibitors. purified APE1, fluorogenic abasic-site DNA cleavage; note: nearly all actives have a fitted effect of over 30% in size
APE1 FP inh: qHTS FP-Based Assay for Inhibitors of the Human Apurinic/apyrimidinic Endonuclease 1 (APE1); shares compounds with APE1 inh-1; APE1 binding to TAMRA-labelled double-stranded DNA, fluorescence polarization displacement; Potency, µM (highest dose often 28.5 µM), without a hit: at the highest dose activity, negative = inhibition, usual class: inhibitors; hit rate 7% among 480
RECQ1 inh conf: Confirmation qHTS Assay for Inhibitors of RecQ-Like Dna Helicase 1 (RECQ1); RECQ1 helicase DNA unwinding, fluorescence; shares compounds with RECQ1 inh-1; hit rate 28% among 610; Potency, µM (top dose mostly 229 µM), without a hit: at the highest dose activity change, negative = inhibition, actives largely listed as inhibitors; note: nearly all actives have a fitted effect of over 45% in size
ADP FP counter: Counterscreen for RECQ1 Inhibitors: ADP Fluorescence Polarization Displacement Assay; Potency, µM (series often up to 228 µM), for the others: at the highest dose activity change, negative = inhibition, usual class: inhibitors; hit rate 27% among 530; ADP fluorescence polarization displacement counterscreen; AID 2711, 2010; shares compounds with RECQ1 inh-1; note: nearly all actives have a fitted effect of over 45% in size
RECQ1 inh-2: Confirmation qHTS Assay for Inhibitors of RecQ-Like Dna Helicase 1 (RECQ1) - Round 2 Cherry Picks | shares compounds with RECQ1 inh-1 | recombinant RECQ1 DNA unwinding, red fluorescence | Potency, µM (top dose mostly 119 µM), without a hit: at the highest dose activity, negative = inhibition, usual class: inhibitors | hit rate 15% among 1,100 | AID 504841, 2011; note: nearly all actives have a fitted effect of over 50% in size
An asterisk follows results filed as active; i = inactive; ? = inconclusive; . = no result shown; [ ] = dose if it differs, or a comment. Rows were chosen to be rich in hits. Some 0.85% of all compounds tested hit in one or more screens of this group. Calls come from the whole dose curve; as a rule, active = well fitted curve in the direction sought with a large enough effect; inconclusive = small, poorly fitted or top-dose-only effect, or another doubt; inactive = no such curve, though single readings can be large; an effect the other way counts as inactive or inconclusive. Unless noted, % is set by controls: 0 for no effect and ±100 for the full control effect; potency is the fitted concentration of half-maximal effect.

SMILES | GLS inhibitor | BLM inh | PGK inhibitor | APE1 inh-1 | RECQ1 inh-1 | TDP1 block | APE1 dye cs | EndoIV counter | APE1 inh-2 | APE1 FP inh | RECQ1 inh-2 | others
O=C1CCCC2=C1C(c1ccc(O)c(O)c1)Nc1ccc3ncccc3c12 (configuration not stated) | -20% | ? | -7% | 14µM* | ? | . | ? | 17% | ? | -2% | ?
N#Cc1cc2nc(O)c(O)nc2cc1[N+](=O)[O-] | 3% | 1% | -5% | ? | 2% | 7%[56.1 µM] | . | -10%[57.1 µM] | -82% | . | .
O=c1nc2s/c(=C\c3ccco3)c(=O)n2nc1Cc1ccc(F)cc1 | 1% | -16% | ? | 7.9µM* | 22µM* | ? | ? | 13% | 7.1µM* | ? | ? | RECQ1 inh conf=56µM*;ADP FP counter=?
O=C(CSc1nnc(SCc2ccc(Cl)cc2)s1)N/N=C/c1c[nH]c2ccccc12 | -14% | ? | ? | 0% | i | 22µM* | . | . | -21% | . | .
Cc1cccc(N2NC(=O)/C(=C/c3ccc(-c4ccc(Cl)c(C(=O)O)c4)o3)C2=O)c1 | 22% | -12% | ? | 18µM* | ? | 11µM* | -14% | 2% | ? | 1% | .
CC#CC[C@@H](C)[C@@H](O)/C=C/[C@H]1[C@H]2c3cccc(CCCC(=O)O)c3O[C@H]2C[C@@H]1O | 13% | . | . | . | . | . | . | . | . | . | .
COc1ccc(N=C2NC(=O)/C(=C\c3ccco3)S2)cc1 | 46% | ? | -11% | 7.9µM* | 16µM* | 0% | -12% | 10% | 13µM* | -5% | ? | RECQ1 inh conf=?;ADP FP counter=-13%[91.9 µM]
OC(CN1CCCCC1)c1cc(-c2ccccc2)on1 (configuration not stated) | 1% | . | . | . | . | . | . | . | . | . | .
CC1(C)Cc2c(sc3[nH]c(=S)n(Cc4ccco4)c(=O)c23)CO1 | -16% | -9% | -6% | 35µM* | ? | . | -7% | 8% | -5%[24.4 µM] | ? | 1%
CCCCCc1c2c(cc(O)c1C(=O)O)OC(=O)c1c(cc(OC)cc1C(=O)CCCC)O2 | 28% | -1% | -10% | -1% | ? | 10%[56.1 µM] | . | . | . | . | ?
CCN(c1ccccc1)S(=O)(=O)c1cc(C(=O)OC(C)C(=O)Nc2ccc3c(c2)OCCO3)ccc1C (configuration not stated) | -8% | -14% | -14% | 11µM* | -12% | . | 18% | -7% | 14µM* | ? | .
C=C(CO)C1Cc2cc(C(C)=O)ccc2O1 (configuration not stated) | -4% | -7% | -15% | 20µM* | ? | . | 2% | 8% | 10µM* | -37% | ?
O=C(CN1CCN(c2ccccc2)CC1)Nc1ccc2c(c1)OCCO2 | 1% | -1% | 4% | -3% | i | -3% | . | . | . | . | .
Cc1nc2ccc(C(=O)Nc3cccc([N+](=O)[O-])c3)cc2s1 | 0% | -2% | i | -9% | ? | -10% | . | . | . | . | -6%
O=C(N[C@@H]1C/C=C\C[C@H](CC(=O)N(CCO)Cc2ccccc2)C(=O)N[C@@H](Cc2ccccc2)COC1=O)OCC1c2ccccc2-c2ccccc21 | 2% | . | 0% | -9% | . | 0% | . | . | . | . | .
COc1ccc(Cc2nnc(NC(=O)Cc3cccs3)s2)cc1OC | ? | ? | ? | 28µM* | 20µM* | . | ? | 36% | 2µM* | -17% | ?
C=CS(=O)(=O)O | -1% | . | . | . | . | . | . | . | . | . | .
O=c1cc(O)cc(/C=C/c2ccc(O)c(O)c2)o1 | . | . | . | 0.71µM* | 0.79µM* | . | . | 3%[57.1 µM] | -18% | . | . | RECQ1 inh conf=11%;ADP FP counter=?
COc1ccc(-c2nc3ccccc3c(=O)n2Cc2ccco2)cc1COc1ccc(NC(C)=O)cc1 | . | . | . | . | . | -4% | . | . | . | . | .
